Source: PubChem BioAssay (EPA / NIEHS)
Several values for one entry are separate records, joined by “and”; a condition that tells them apart may be missing. Identical values can stand only once. Inconclusive results are not listed. Where a structure was tested more than once in an assay, its records may differ in their call. Activity calls are given as the source filed them. Rule for the calls: active = hit-call score of the fitted dose curve at least 0.9, where 1 is the maximum; inconclusive = response in the unintended direction; inactive = score below 0.9.

Columns and labels:
[1] = ATG_XTT_Cytotoxicity: Cytotoxicity Assessment in the Attagene TRANS-FACTORIAL HepG2 Assay (AID 2283584);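 for AC50: cells exposed to compound for 24 h before reading; active means loss of viability signal versus DMSO baseline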
Outline: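 XTT readout of cell number in transfected HepG2 cells, 24 h post-dosing; DMSO serves as negative control and baseline, with activity taken as loss of viability signal.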

[2] = TOX21_p53_BLA_p2_viability: Viability Assessment in the Tox21 HCT-116 p53 Agonism Beta-lactamase Assay, Phase 2 (AID 2283591);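 note: compound exposure lasted 16 h at 37 °C; actives lower the ATP signal meaning cytotoxicity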
Outline: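 HCT116 p53-bla cells, 4000/well, dosed after 5 h plating (217-fold dilution of DMSO stocks) and incubated 16 h at 37C. Viability taken as cellular ATP by CellTiter-Glo luminescence after 30 min RT; signal loss marks cytotoxicity.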

[3] = biological target: Cellular tumor antigen p53 (Homo sapiens) (UniProt P04637); assay: TOX21_p53_BLA_p2_ratio: Tox21 HCT-116 p53 Agonism Beta-lactamase Assay, Ratio, Phase 2 (AID 2283592)
Sequence of Cellular tumor antigen p53 (Homo sapiens) (P04637 whole entry, looked up): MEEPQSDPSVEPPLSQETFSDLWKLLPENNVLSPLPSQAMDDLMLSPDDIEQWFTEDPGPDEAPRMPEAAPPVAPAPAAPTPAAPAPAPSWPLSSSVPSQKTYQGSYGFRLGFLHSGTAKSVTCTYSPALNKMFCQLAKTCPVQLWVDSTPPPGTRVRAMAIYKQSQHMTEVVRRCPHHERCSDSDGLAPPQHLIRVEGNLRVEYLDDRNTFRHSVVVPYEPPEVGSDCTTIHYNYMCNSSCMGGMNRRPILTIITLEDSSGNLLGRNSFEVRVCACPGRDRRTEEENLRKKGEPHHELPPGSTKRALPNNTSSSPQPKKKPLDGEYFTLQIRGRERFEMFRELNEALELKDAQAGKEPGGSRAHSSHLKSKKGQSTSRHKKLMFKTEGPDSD
Outline: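 In this cell-based reporter format, HCT116 cells were dosed with chemicals delivered from DMSO by 217-fold dilution and incubated 16 h at 37C. Emission at 460 and 530 nm after 2 h CCF4-AM loading provided the ratio, fitted upward versus DMSO.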

[4] = TOX21_p53_BLA_p3_viability: Viability Assessment in the Tox21 HCT-116 p53 Agonism Beta-lactamase Assay, Phase 3 (AID 2283593);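 note: cells exposed to compound for 16 h before reading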
Outline: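 HCT116 cells, 4000/well, dosed 5 h after plating by pin transfer (217-fold dilution from DMSO stock) and incubated 16 h at 37C, 5% CO2. Viability read as ATP luminescence with CellTiter-Glo after 30 min at room temperature.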

[5] = biological target: Cellular tumor antigen p53 (Homo sapiens) (UniProt P04637); assay: TOX21_p53_BLA_p3_ratio: Tox21 HCT-116 p53 Agonism Beta-lactamase Assay, Ratio, Phase 3 (AID 2283596)
Outline: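 HCT116 p53-bla cells (4000/well) given compound in DMSO (217-fold dilution) after 5 h, incubated 16 h at 37C. CCF4-AM substrate 2 h at room temperature; 460/530 nm emission ratio, gain fitted against DMSO.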

[6] = TOX21_p53_BLA_p4_viability: Viability Assessment in the Tox21 HCT-116 p53 Agonism Beta-lactamase Assay, Phase 4 (AID 2283597);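 note: hits lower the luminescence signal meaning cytotoxicity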
Outline: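 We seeded HCT116 p53 reporter cells at 4000/well and waited 5 h. We then added compounds in DMSO at a 217-fold dilution and incubated for 16 h. Viability was read as CellTiter-Glo luminescence after 30 min at RT.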

[7] = biological target: Cellular tumor antigen p53 (Homo sapiens) (UniProt P04637); assay: TOX21_p53_BLA_p5_ratio: Tox21 HCT-116 p53 Agonism Beta-lactamase Assay, Ratio, Phase 5 (AID 2283599)
Outline: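 HCT-116 p53-bla cells (4000/well) plated 5 h, dosed with compound (217-fold DMSO dilution) for 16 h at 37 C; CCF4-AM substrate 2 h at room temperature. Activity is the 460/530 nm emission ratio (405 nm excitation), fitted in gain-of-signal direction versus DMSO.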

[8] = biological target: Cellular tumor antigen p53 (Homo sapiens) (UniProt P04637); assay: TOX21_p53_BLA_p4_ratio: Tox21 HCT-116 p53 Agonism Beta-lactamase Assay, Ratio, Phase 4 (AID 2283601)
Outline: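 HCT-116 p53 beta-lactamase reporter cells (4000/well) preincubated 5 h, then compound (217-fold dilution of DMSO stock) for 16 h at 37C. CCF4-AM substrate added 2 h at room temperature; 460/530 nm emission ratio fitted upward versus DMSO.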

[9] = TOX21_p53_BLA_p5_viability: Viability Assessment in the Tox21 HCT-116 p53 Agonism Beta-lactamase Assay, Phase 5 (AID 2283600)
Outline: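 Compounds, pinned from DMSO at 217-fold dilution, were left on the cells for 16 h. The viability endpoint was ATP content measured by CellTiter-Glo luminescence, where falling signal reflects cytotoxicity.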

[10] = Tanguay_ZF_120hpf_MORT_legacy: (Legacy) Oregon State University Tanguay Lab 120 Hour Post-fertilization zebrafish Assay for Mortality (AID 2283633);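 for AC50: fitted as increase in binary mortality versus DMSO negative control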
Outline: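 Brightfield scoring of embryo death (binary) at 24 and 120 hpf; static exposure 6–120 hpf, 28C, sealed and foil-covered. Pronase-dechorionated 5D wild-type larvae, single embryo per well. DMSO 0.64% v/v; trimethyltin chloride 5uM positive control.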

[11] = Tanguay_ZF_120hpf_YSE_legacy: (Legacy) Oregon State University Tanguay Lab 120 Hour Post-fertilization zebrafish Assay for Yolk Sac Edema (AID 2283634);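 for AC50: actives raise the incidence of yolk sac edema above the DMSO baseline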
Outline: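 Binary brightfield scoring of yolk sac edema at 120 hpf; DMSO baseline, gain-of-signal fitting. Dechorionated 5D larvae, one per well, static exposure 6–120 hpf, 28C, 0.64% DMSO. Dead embryos not scored.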

[12] = Tanguay_ZF_120hpf_AXIS_legacy: (Legacy) Oregon State University Tanguay Lab 120 Hour Post-fertilization zebrafish Assay for Body Axis Malformation (AID 2283635);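 for AC50: potency for an increased fraction of larvae scored with body axis malformation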
Outline: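 Embryos: 5D wild-type, pronase-dechorionated 4 hpf; static exposure 6–120 hpf, 28C, sealed, dark, 1 embryo/well, 0.64% DMSO. 120 hpf axis malformation scored present/absent; dead embryos excluded. Analysed as gain of signal vs DMSO.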

[13] = Tanguay_ZF_120hpf_EYE_legacy: (Legacy) Oregon State University Tanguay Lab 120 Hour Post-fertilization zebrafish Assay for Eye Malformation (AID 2283636);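 note: binary presence or absence of eye malformation scored by brightfield in 120 hpf larvae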
Outline: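 Dechorionated Tropical 5D zebrafish embryos, one per well from 6 hpf, static exposure to 120 hpf at 28C, 0.64% DMSO. Eye malformation scored present/absent by brightfield; dead embryos not scored.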

[14] = Tanguay_ZF_120hpf_SNOU_legacy: (Legacy) Oregon State University Tanguay Lab 120 Hour Post-fertilization zebrafish Assay for Snout Malformation (AID 2283637)
Outline: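 Dechorionated tropical 5D wild-type zebrafish embryos exposed statically from 6 to 120 hpf at 28C, one per well, in 0.64% DMSO. Snout malformation scored as present/absent by brightfield at 120 hpf; dead embryos not scored.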

[15] = Tanguay_ZF_120hpf_JAW_legacy: (Legacy) Oregon State University Tanguay Lab 120 Hour Post-fertilization zebrafish Assay for Jaw Malformation (AID 2283638);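 for AC50: active means more embryos with jaw malformation than DMSO controls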
Outline: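 Binary jaw-malformation calls at 120 hpf by brightfield imaging; DMSO (0.64% v/v) = baseline. Embryos: 5D wild-type, pronase-dechorionated, one per well from 6 hpf, static exposure, 28C, sealed, dark.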

[16] = Tanguay_ZF_120hpf_OTIC_legacy: (Legacy) Oregon State University Tanguay Lab 120 Hour Post-fertilization zebrafish Assay for Otic Vesicle Malformation (AID 2283639)
Outline: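 Tropical 5D wild-type zebrafish embryos statically exposed in 0.64% DMSO at 28C until 120 hpf; 5uM trimethyltin chloride as positive control. Otic vesicle malformation scored present/absent by brightfield; dead embryos not scored; gain fitted versus DMSO.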

[17] = Tanguay_ZF_120hpf_PE_legacy: (Legacy) Oregon State University Tanguay Lab 120 Hour Post-fertilization zebrafish Assay for Pericardial Edema (AID 2283640);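 for AC50: potency for increased incidence of pericardial edema versus DMSO baseline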
Outline: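 Static waterborne exposure, 5D wild-type embryos, 28C, to 120 hpf; final DMSO 0.64% (vol/vol). Binary PE call at 120 hpf by brightfield; fitted upward vs DMSO baseline. 5uM trimethyltin chloride as positive control.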

[18] = Tanguay_ZF_120hpf_BRAI_legacy: (Legacy) Oregon State University Tanguay Lab 120 Hour Post-fertilization zebrafish Assay for Brain Malformation (AID 2283641)
Outline: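 Read-out: binary brain morphology call at 120 hpf (brightfield), fitted in gain-of-signal direction vs DMSO. Wild-type Tropical 5D embryos, static exposure, 28C, 0.64% DMSO final; 5uM trimethyltin chloride as positive control.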

[19] = Tanguay_ZF_120hpf_SOMI_legacy: (Legacy) Oregon State University Tanguay Lab 120 Hour Post-fertilization zebrafish Assay for Somite Malformation (AID 2283647)
Outline: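 Binary brightfield scoring of somite defects at 120 hpf in 5D wild-type larvae; one dechorionated embryo per well, static exposure from 6 hpf, 28C, sealed and dark. Final DMSO 0.64%; trimethyltin chloride 5uM positive control.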

[20] = Tanguay_ZF_120hpf_PFIN_legacy: (Legacy) Oregon State University Tanguay Lab 120 Hour Post-fertilization zebrafish Assay for Pectoral Fin Malformation (AID 2283648);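 note: each larva judged yes or no for fin defect by brightfield with dead larvae skipped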
Outline: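 Dechorionated Tropical 5D wild-type zebrafish embryos, one per well, statically exposed from 6 to 120 hpf at 28C with 0.64% DMSO final. Pectoral fin malformation scored present/absent by brightfield at 120 hpf; not scored in dead embryos.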

Measured: AC50

CC(O)CNCC(C)O (configuration not stated)
inactive: [1] | [2] | [3] | [4] | [5] | [6] | [7] | [8]

CN1CCc2cccc3c2[C@H]1Cc1ccc(O)c(O)c1-3
inactive: [1] | [2] | [3] | [4] | [5] | [7] | [8]
active: [3] 56.6 µM | [7] 86.8 µM | [8] 67.3 µM

CCCCCCCCCCCCOC(C)=O
inactive: [1]

CCCCCC(=O)O[C@]1(C(C)=O)CC[C@H]2[C@@H]3CCC4=CC(=O)CC[C@]4(C)[C@H]3CC[C@@]21C
inactive: [1] | [2] | [3] | [4] | [5] | [6] | [7] | [8]

COc1ccccc1O
inactive: [1] | [2] | [3] | [4] | [5] | [6] | [7] | [9] | [8]

CCCCC/C=C\C=C\C(=O)OCC
inactive: [1] | [5]
active: [2] 68.7 µM | [3] 75.6 µM | [4] 49.1 µM | [6] 66.6 µM | [7] 73.4 µM | [9] 47.7 µM | [8] 89.9 µM

CC(O)COCC(C)O (configuration not stated)
inactive: [1] | [2] | [3] | [4] | [5] | [7] | [9] | [8]

COC(=O)c1ccc(C(=O)OC)cc1
active: [11] 37 µM | [12] 21.1 µM | [13] 34 µM | [14] 30.2 µM | [15] 32.7 µM | [17] 28.9 µM | [18] 44.4 µM
inactive: all other assays above

C1CCCNCC1
inactive: [1]

[Na+]
inactive: [1] | [2] | [3] | [4] | [5] | [6] | [7] | [9] | [8]

CCCCOCC(C)OCC(C)O (configuration not stated)
inactive: [1]

Cc1cc(O)c2c(c1)C(=O)c1cc(O)cc(O)c1C2=O
active: [3] 6.55 µM and 13.2 µM | [5] 12 µM and 33.3 µM | [7] 11.9 µM
inactive: [1] | [2] | [4] | [7] | [8]

CC1(C)CC(N)CC(C)(CN)C1 (configuration not stated)
inactive: [1] | [2] | [3] | [4] | [5] | [7] | [9] | [8]

O=C(O)c1cccc(Cl)n1
inactive: [1] | [2]

CCOC(=O)C=Cc1ccccc1
inactive: [1] | [2] | [3] | [4] | [5] | [7]

CCCCCCCCCC(=O)OCC
inactive: [1] | [2] | [3] | [4] | [5] | [7] | [9] | [8]

CCCCCCC(C)O (configuration not stated)
inactive: [1] | [2] | [3] | [4] | [5] | [6] | [7] | [8]

C[C@]12CC[C@@H]3c4ccc(O)cc4CC[C@H]3[C@@H]1CC[C@@H]2O
inactive: [1] | [2] | [3] | [4] | [5] | [7] | [9] | [10] | [11] | [13] | [14] | [15] | [17] | [18] | [19]
active: [3] 29 µM and 16.7 µM | [5] 32 µM and 34.9 µM | [7] 31.7 µM and 34.6 µM | [8] 31.4 µM and 17.7 µM and 15.6 µM

Cc1cc(O)c(C)c(C)c1O
inactive: [1]

O=C(c1ccc(OCCN2CCCCC2)cc1)c1c(-c2ccc(O)cc2)sc2cc(O)ccc12
inactive: [1] | [10] | [11] | [12] | [13] | [14] | [17] | [19] | [20]
active: [1] 28.3 µM and 28.6 µM and 34.3 µM | [2] 84.9 µM and 71.8 µM and 42.8 µM | [3] 68.6 µM and 62.8 µM and 36.4 µM | [4] 69.8 µM and 74.5 µM and 35.6 µM | [5] 74.5 µM and 71.4 µM and 26.1 µM | [6] 68.2 µM and 68.5 µM and 25.1 µM | [7] 72.8 µM and 81.5 µM and 36.2 µM | [8] 69.6 µM and 69.3 µM and 36.5 µM

Nc1ccn([C@H]2CC[C@@H](CO)O2)c(=O)n1
inactive: [1] | [2] | [3] | [4] | [5] | [6] | [7] | [9] | [8]

CCCCCCCCOC(=O)c1ccc(O)cc1
active: [1] 100 µM
inactive: [1]

CC1COC(=O)O1 (configuration not stated)
inactive: [1] | [2] | [3] | [4] | [5]

CC(C)(C)C1CCC(O)CC1 (configuration not stated)
inactive: [1] | [2] | [3] | [4] | [5] | [6] | [8]

CC/C(=C(\c1ccccc1)c1ccc(OCCN(C)C)cc1)c1ccccc1
active: [2] 33.7 µM and 69.5 µM and 35.2 µM | [3] 47.8 µM and 84.4 µM and 43.5 µM | [4] 74.8 µM [middle of 5 runs] | [5] 86.9 µM [middle of 4 runs] | [7] 75.4 µM [middle of 4 runs] | [9] 64.3 µM [middle of 4 runs] | [8] 40 µM and 84.5 µM and 42 µM | [10] 31.4 µM
inactive: [1] | [2] | [3] | [5] | [8] | [10] | [11] | [12] | [14] | [16] | [17] | [19] | [20]

O=Cc1ccccc1O
inactive: [1] | [2] | [3] | [4] | [5] | [7] | [9]
